Our source for the Potency values is PubChem BioAssay (Tox21).

Calls of active or inactive are those of the source. Entries that show only a call come without a potency. The call rests on the fitted dose curve.

Muscarinic acetylcholine receptor M1 (Homo sapiens), sequence (P11229 whole entry, looked up): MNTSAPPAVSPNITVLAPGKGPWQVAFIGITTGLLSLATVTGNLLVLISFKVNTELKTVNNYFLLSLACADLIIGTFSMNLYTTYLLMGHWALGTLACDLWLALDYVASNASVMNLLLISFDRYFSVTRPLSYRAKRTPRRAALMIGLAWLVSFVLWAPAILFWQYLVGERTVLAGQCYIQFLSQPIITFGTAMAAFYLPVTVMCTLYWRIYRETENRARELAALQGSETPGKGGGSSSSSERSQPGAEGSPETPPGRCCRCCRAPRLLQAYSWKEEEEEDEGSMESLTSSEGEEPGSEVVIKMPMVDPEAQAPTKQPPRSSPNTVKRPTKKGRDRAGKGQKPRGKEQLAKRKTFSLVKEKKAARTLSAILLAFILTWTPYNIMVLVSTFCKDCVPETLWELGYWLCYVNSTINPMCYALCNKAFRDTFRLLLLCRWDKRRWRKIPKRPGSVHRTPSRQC

This assay has as its target Muscarinic acetylcholine receptor M1 (Homo sapiens) (UniProt P11229). Nature of the assay: Cholinergic receptor muscarinic 1 (CHRM1) small molecule agonists, cell-based qHTS assay (AID 1963589). Further: nearly all actives have a fitted effect of over 35% in size. As to conditions: CHRM1-CHO cells, agonist mode, calcium flux fluorescence; series mostly up to 76.8 µM. The text has this:
National Center for Advancing Translational Sciences [NCATS]
Division of Preclinical Innovation [DPI]
U.S. Environmental Protection Agency [EPA]
National Institutes of Environmental Health Sciences [NIEHS]
National Toxicology Program [NTP]
U.S. Food and Drug Administration [FDA]
The CHRM1 is a muscarinic receptor. This receptor plays a crucial role in learning and memory processes and has long been identified as a promising therapeutic target for the improvement of cognitive decline in Alzheimer's disease (AD). The CHRM1-CHO cell line stably expressing human muscarinic acetylcholine receptor M1 (CHRM1) can be used for screening agonists and antagonists of interactions between CHRM1 and its ligands. The CHRM1-CHO Calcium Flux Assay is a homogeneous fluorescence-based assay for detecting the intracellular calcium level using FDSS kinetic plate reader system.
CHRM1-CHO cells were dispensed at 1000 cells/3uL/well in 1536-well black-clear bottom plates using a Multidrop Dispenser. After the assay plates were incubated at a 37 C/5% CO2 incubator for 18 h, 3 uL of Dye Loading Buffer was transferred to the assay plate by a Flying Reagent Dispenser. The assay plates were incubated at 37 C for 1h. For agonist mode, 23 nL of compounds dissolved in DMSO, positive controls or DMSO only was transferred to the assay plate by a pin tool. […] Each test compound was measured at 15 concentrations in three independent runs.
`C1CC(COCC2CO2)CCC1COCC1CO1` (stereo not given): the Potency result was “inactive”.

Consider `CCC(=O)C(=O)CC`, for which the Potency entry was “inactive”. As for `CCOC(=O)c1cnc2c(cnn2CC)c1NN=C(C)C`, the entry is “inactive”; as for `CCOC(=O)C(Br)c1ccccc1` (stereo not given), “inactive”; as for `ClC1=C(Cl)C1(Cl)Cl`, “inactive”. As for `CN(C)[C@@H]1C(=O)C(C(=O)NCN2CCCC2)=C(O)[C@@]2(O)C(=O)C3=C(O)c4c(O)cccc4[C@@](C)(O)C3C[C@@H]12` (stereo not given in full), the entry is “inactive”; as for `O=C(NC(Cc1cc(=O)[nH]c2ccccc12)C(=O)O)c1ccc(Cl)cc1` (stereo not given), “inactive”; as for `CCCCCCCCCCC(=O)O`, “inactive”. On to `C=CC(C)C#N` (stereo not given), for which the Potency result was “inactive”. As for `CCC(C=O)CC`, the entry is “inactive”; as for `Clc1cc(Cl)c(Cl)nc1Cl`, “inactive”. For `Cc1cc(O)c2c(c1)C(=O)c1cccc(O)c1C2=O` the value was “inactive”.

On to `CC(C=O)Cc1ccc(C(C)C)cc1` (stereo not given), for which the Potency entry was “inactive”. As for `C=CCOC(=O)/C=C\C(=O)OCC=C`, the entry is “inactive”; as for `Cc1cc(OI)c(C(C)C)cc1-c1cc(C(C)C)c(OI)cc1C`, “inactive”.

Consider `C=C/C(C)=C/C/C=C(\C)CCC=C(C)C`, for which the Potency result is “inactive”.

Turning to `C=C(C)C(=O)OCC1CCCO1` (stereo not given), the Potency entry is “inactive”. Consider `CCC(C)(CCCC(C)C)OC(C)=O` (stereo not given), for which the Potency result is “inactive”. For `COc1cc2c(cc1OC)C(=O)CC2` the value was “inactive”. As for `CN=C(NC#N)Nc1ccc(C2=NNC(=O)CC2C)cc1` (stereo not given), the entry is “inactive”; as for `CCOC(=O)C(O)c1ccccc1` (stereo not given), “inactive”; as for `CCN(CC)c1ccc(N)cc1`, “inactive”. For `O=c1[nH]cccc1O` the value was “inactive”; for `C=C(C)c1ccccc1`, “inactive”. For `CCCCCCOC(=O)C(C)C`, the Potency result was “inactive”.

As to `Cc1cc(N)c(S(=O)(=O)O)cc1Cl`, the Potency result was “inactive”. As for `CCCCCCCCCCCl`, the entry is “inactive”. Take `Cn1c(=O)[nH]c2ncn(C)c2c1=O`: the Potency entry is “inactive”.

`C=C(C)C1CCC(C)CC1O` (stereo not given): the Potency result was “inactive”. For `Nc1c2c(nc3c1CCC3)CCCC2` the value was “inactive”; for `C=CC(=O)OCC1CCCO1` (stereo not given), “inactive”; for `C[N+]12CCC(CC1)C(OC(=O)C(O)(c1ccccc1)c1ccccc1)C2` (stereo not given), “inactive”. As for `COc1ccc(OC)c(NC(=O)CC(C)=O)c1`, the entry is “inactive”; as for `CNC(=O)N(c1ccccc1)c1ccccc1`, “inactive”.

Regarding `ClC(Cl)(Br)Br`, the Potency result was “inactive”. Turning to `Nc1cc(C(F)(F)F)ccc1S`, the Potency entry is “inactive”. For `CCOc1ccccc1N`, the Potency result was “inactive”. For `Cc1cccc(Oc2ccccc2)c1` the value was “inactive”; for `CCCCC/C=C/CC(=O)OC`, “inactive”; for `CCCCCCCCCCCC[N+](C)(C)CC(=O)[O-]`, “inactive”.
